From PubChem BioAssay
FMDV inh: High Throughput Screening for Foot and Mouth Disease Virus Antivirals; FMDV antiviral cell-based qHTS; Potency, µM (series often up to 57.9 µM), for inactives: top-dose activity change, negative = inhibition, usual class: inhibitors; hit rate 1.2% among 410,000; calls by dose curve; tested in HEK293T cells; further: read-out not given here; potency means the concentration at half of the fitted maximal effect; on the % scale 0 is the no-effect control and ±100 the full control effect; nearly all actives have a fitted effect of over 45% in size
Lassa entry inh: qHTS for Inhibitors of binding or entry into cells for Lassa Virus | Lassa virus pseudotype entry inhibition, cell reporter | Potency, µM (series often up to 37.9 µM), for inactives: at the highest dose activity change, negative = inhibition, hits mostly inhibitors | hit rate 1.2% among 300,000; calls by dose curve; tested in HEK293 cells; further: potency means the concentration at half of the fitted maximal effect; on the % scale 0 is the no-effect control and ±100 the full control effect; nearly all actives have a fitted effect of over 50% in size
SARS PLpro yeast: qHTS of Yeast-based Assay for SARS-CoV PLP. S. cerevisiae expressing SARS-CoV PLpro, growth rescue. Potency, µM (doses to about 32.9 µM), for the others: at the highest dose activity, positive = growth rescue, hits mostly activators. hit rate 0.19% among 330,000; calls by dose curve; further: potency means the concentration at half of the fitted maximal effect; 0% is about no effect; nearly all actives have a fitted effect of over 55% in size
HCMV antiviral: qHTS Assay for inhibitors of the human cytomegalovirus (HCMV); HFF cells, HCMV-luciferase reporter, 72 h; active compounds read low; AID 1259415, 2018; hit rate 4.5% among 410,000; activity change, negative = inhibition, % at 57.5 µM; in the data active means activity change below about -60%; inconclusive means no clear call, values can overlap the other calls; inactive means above about -39%; further: on the % scale 0 is the no-effect control and ±100 the full control effect
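After 16 h attachment at 37C, HFF cells received test compound and HCMV-luciferase (1 PFU/cell); reporter luminescence read 72 h later, data normalized against buffer-only and known inhibitor Salinomycin.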
HCV inhibitor: qHTS Assay for Inhibitors of Hepatitis C Virus (HCV) | Huh7.5.1 HCVcc-Cre infection, luciferase reporter, 44 h | Potency, µM (titrated, usually from 41.8 µM), for the others: top-dose activity change, negative = inhibition, actives largely listed as inhibitors | hit rate 3.4% among 340,000 | AID 651820, 2012; further: potency means the concentration at half of the fitted maximal effect; on the % scale 0 is the no-effect control and ±100 the full control effect
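Whole-lifecycle infectious HCVcc-Cre system; cells 1,000/well, compound then virus (~0.5 moi) added 4 h after plating, 44 h culture. Luciferase read 15 sec following 15 min substrate incubation, room temp.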
Marburg entry inh: qHTS for inhibitors of binding or entry into cells for Marburg Virus | AID 540276, 2011 | hit rate 1.8% among 300,000 | Potency, µM (titrated, usually from 37.8 µM), for the others: top-dose activity change, negative = inhibition, actives largely listed as inhibitors | Marburg virus pseudotyped entry inhibition, cell reporter; calls by dose curve; tested in HEK293 cells; further: potency means the concentration at half of the fitted maximal effect; on the % scale 0 is the no-effect control and ±100 the full control effect
HeLa G2M arrest: Cell cycle validation with wells to cells screening paradigm. shares compounds with Marburg entry inh. HeLa cell cycle G2/M arrest, Hoechst DNA content imaging. Potency, µM, hits mostly inhibitors. hit rate 60% among 25. AID 2441, 2010
WI-38 tox: High Content Assay for Compounds that inhibit the Assembly of the Perinucleolar Compartment: WI-38 Cytotoxicity; WI-38 normal lung fibroblasts, ATPLite luminescence ATP viability, 24 h; Potency, µM (top dose mostly 46.1 µM), without a hit: top-dose activity change, negative = cytotoxicity, usual class: inhibitors; 120 tested, under 10 active; shares compounds with Marburg entry inh; AID 2729, 2010
PNC inh conf: High Content Assay for Compounds that inhibit the Assembly of the Perinucleolar Compartment: Confirmation of PNC Inhibition | shares compounds with Marburg entry inh | PC3M PTB-GFP, PNC prevalence imaging, 16 h | Potency, µM (series often up to 46.1 µM), for inactives: at the top dose activity, negative = PNC inhibition, most hits filed as inhibitors | hit rate 50% among 120
PC3M caspase: High Content Assay for Compounds that inhibit the Assembly of the Perinucleolar Compartment: PC3M Caspase 3/7 Activation; shares compounds with Marburg entry inh; 120 tested, under 10 active; activity change, positive = activation, % at 46.1 µM; PC3M-GFP caspase 3/7 activation, luminescence, 24 h
* marks the source's active call; other numbers are inactive results; ? = inconclusive; nt = no result given; [ ] = another dose, or the depositor's remark. Most compounds without a hit are left out; they make up all but 8% or so of the library. Unless noted, the call rests on the fitted dose curve; in most records, active means well fitted curve in the direction sought with a large enough effect; inconclusive means small, poorly fitted or top-dose-only effect, or another doubt; inactive means no such curve, though single readings can be large; an effect the other way counts as inactive or inconclusive.

SMILES | FMDV inh | Lassa entry inh | SARS PLpro yeast | HCMV antiviral | HCV inhibitor | Marburg entry inh | WI-38 tox | PNC inh conf | PC3M caspase | others
CNS(=O)(=O)c1cccc(C(=O)Nc2cccc(Cl)c2)c1 | 22% | 3% | 5% | 31 | -28% | -33%[46.1 µM] | -5% | ? | -20
CC(=O)c1ccc(-n2c(SCC(=O)c3c[nH]c4ccccc34)nc3ccccc3c2=O)cc1 | 0% | nt | 19% | -88* | ? | 3% | -17% | 28% | -7
CC(C)COc1ccc(Nc2ncnc3ccc(Br)cc23)cc1 | 0% | 9%[46.1 µM] | nt | -5 | nt | 1%[46.1 µM] | nt | nt | nt
O=C1C2CCCN2C(c2ccc(F)cc2)N1c1ccc(Cl)cc1 (centres undefined) | 1% | nt | -7% | -77* | -10% | nt | -20% | 16µM* | -3
Nc1nc(SCc2ccc([N+](=O)[O-])cc2)c2ncn([C@@H]3O[C@H](CO)[C@@H](O)[C@H]3O)c2n1 | -7% | ? | nt | nt | nt | 20% | nt | nt | nt
CCCNC1=C(N(C(C)=O)c2cccc(F)c2)C(=O)c2ccccc2C1=O | 28µM* | ? | -21% | -100* | 7.9µM* | ? | -16% | ? | ?
O=C(O)C(Cc1ccnc2ccccc12)=NO | -17% | 9%[46.1 µM] | nt | 18 | 16% | 29% | nt | nt | nt
C/C=C/c1ccc2c(c1)O[C@@H](CN(C)C(=O)c1ccc(F)cc1)[C@@H](C)CN([C@H](C)CO)S2(=O)=O | -16% | nt | nt | 4 | nt | nt | nt | nt | nt
O=CN1N=C(c2ccccc2)CC1c1ccc(Cl)cc1 (centres undefined) | ? | -26%[46.1 µM] | nt | 3 | -6% | ? | nt | nt | nt
O=C1C(=O)c2ccc(-c3ccccc3)cc2-c2ccccc21 | 14µM* | ? | -78% | -99* | 4.5µM* | 5.8µM* | ? | 22µM* | ?
O=C1C(=Cc2cccs2)C(=O)c2ccccc21 | 8% | 5% | -37% | -19 | 8% | -5% | 7% | 2% | 2
Cc1c2cnn(-c3ccccc3)c(=O)c2c(C)n1CC(=O)NCc1ccc(Cl)cc1 | ? | -8%[46.1 µM] | nt | -25 | nt | 7%[46.1 µM] | nt | nt | nt
O=C(Nc1cccnc1)c1cccs1 | 0% | ? | -2% | ? | ? | ? | 7% | 8.9µM* | -13
O=C1COc2cc(S(=O)(=O)CCC(=O)N3CCCCC3)c(Cl)cc2N1 | -13% | nt | -1% | 9 | 11% | nt | nt | nt | nt
N=c1c2c(-c3ccccc3)c(-c3ccccc3)n(Cc3ccco3)c2ncn1CCCn1ccnc1 | ? | 11µM* | -19% | -97* | ? | 3.5µM* | -19% | 25µM* | -6
COc1ccccc1CNC(=O)CSc1ccsc1[N+](=O)[O-] | 36% | nt | 2% | 4 | 0% | nt | nt | nt | nt
O=C(Nc1ccc(NC(=O)C2CC2)cn1)c1ccccc1Cl | 30% | ? | 1% | ? | ? | ? | ? | 35µM* | -19
O=c1[nH]c(=O)n([C@H]2C[C@H](O)[C@@H](CO)O2)cc1Br | -1% | -3% | -9% | -25 | 6% | 21% | nt | nt | nt | HeLa G2M arrest=?
Cc1ccc(Cn2ccc(NC(=O)c3nn(C)cc3Cl)n2)cc1 | 29% | 13% | -6% | 3 | 11% | 6%[46.1 µM] | nt | nt | nt
CCC(=NCc1cc(OC)cc(OC)c1)c1c(O)n(C)c(=O)n(C)c1=O | ? | ? | 3% | -90* | 6.3µM* | 21µM* | 7% | ? | -10
CCOC(=O)C(NCc1ccccc1NC(=O)OC(C)(C)C)c1nnnn1Cc1ccccc1 (centres undefined) | nt | nt | nt | 24 | nt | nt | nt | nt | nt
CCC(=O)C1=C(c2ccc(F)cc2)N(C(=O)CC)n2c(nnc2-c2ccc(OC)cc2)S1 | ? | ? | nt | 5 | nt | nt | nt | nt | nt
Nc1cccc(-c2nc3ccc(N)cc3s2)c1 | ? | ? | -17% | 6 | ? | 11µM* | 28µM* | 5µM* | -26
Cc1nc2c(c(=O)[nH]1)CSCC2 | -11% | nt | nt | nt | nt | nt | nt | nt | nt
Cc1ccc(C2=NNC(=Nc3ccc(F)cc3)SC2)cc1 | 41% | ? | -2% | -4 | ? | ? | nt | nt | nt
SMILES | FMDV inh | Lassa entry inh | SARS PLpro yeast | HCMV antiviral | HCV inhibitor | Marburg entry inh | WI-38 tox | PNC inh conf | PC3M caspase | others
Cc1ccc(C(O)(C(=O)NNC(=O)CN2CCN(C)CC2)c2ccc(C)cc2)cc1 | -15% | 3% | ? | ? | 10% | ? | -10% | -4% | -7
CN(C)C(=O)COC(=O)c1ccccc1Nc1ccc(SC(F)F)cc1 | 16% | nt | -40% | -67* | ? | -4% | -12% | 16µM* | -20
COCCn1c(SC(C)C(=O)Nc2ncc(Cl)cc2Cl)nc2ccccc21 (centres undefined) | ? | 1.4µM* | -6% | -70* | ? | 2µM* | -3% | 13µM* | -7
CCOC(=O)C(C)Sc1nc(-c2ccccc2Cl)cc(-c2ccccc2)c1C#N (centres undefined) | 0% | 18%[46.1 µM] | nt | -2 | nt | ? | nt | nt | nt
Cc1cccc(NC(=O)CN(C)S(=O)(=O)c2cnc[nH]2)c1 | -9% | -11% | 6% | -14 | 5% | -1% | nt | nt | nt
Cc1cccc(NC(=S)/N=C(\N)Nc2nc(C)c3cc(C)ccc3n2)c1 | 6% | -15% | -4% | 13 | ? | ? | nt | nt | nt
CC(=O)NCCc1c[nH]c2ccccc12 | -7% | -10% | -1% | nt | 0% | 7% | nt | nt | nt
CCc1ccc(S(=O)(=O)/N=C2/C=C(Sc3ncn[nH]3)C(=O)c3ccccc32)cc1 | 32µM* | 13µM* | -64% | nt | 2.8µM* | ? | ? | 28µM* | 0
C=CCC[C@@H](Cc1ccc(F)cc1)C(=O)OC[C@@H](NC(=O)[C@@H](CC=C)CC(=O)N[C@@H](CO)Cc1ccccc1)C(C)(C)C | ? | nt | -7% | -16 | 5% | nt | nt | nt | nt
COc1ccc(-c2nc(NC(=O)c3n[nH]c(=O)c4ccccc34)sc2C)cc1 | -9% | 1µM* | -3% | -60* | ? | 0.79µM* | 11% | 4µM* | -5
